The values that follow come from PubChem BioAssay (NCI).

Compounds without any hit were thinned out: in the full panel of roughly 83,000, 20% have a hit.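 Step 1: grow cells in 96-well plates. Step 2: add test compound at a single concentration. Step 3: incubate 48 h. Step 4: record percent growth.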 Values without a mark were called inactive. Activity calls are given as the source filed them. How the source made its calls: active means growth percent below 10; inactive means the rest.

What all share (test): NCI-60 one-dose screen, 48 h (100 = growth as untreated, 0 = no growth, -100 = all killed)
Holding throughout (conditions): 10 µM

Assay [1] concerns HCT-15 colon.
Assay [2] relates to HT29 colon.
The test system of assay [3] is SNB-75 CNS.
In assay [4] the test system is SNB-19 CNS.
Assay [5] relates to U251 CNS.
Assay [6] deals with PC-3 prostate.
Assay [7] deals with SK-MEL-5 melanoma.
The subject of assay [8] is UACC-62 melanoma.
In assay [9] the test system is LOX IMVI melanoma.
Assay [10] deals with SK-MEL-28 melanoma.
Assay [11] relates to SK-MEL-2 melanoma.
The test system of assay [12] is EKVX NSCLC.
The test system of assay [13] is SN12C renal.
Assay [14] concerns UO-31 renal.
Assay [15] concerns TK-10 renal.
The test system of assay [16] is ACHN renal.
Assay [17] has as its system CAKI-1 renal.
The test system of assay [18] is A498 renal.
The test system of assay [19] is CCRF-CEM leukemia.
Assay [20] concerns MOLT-4 leukemia.

Take `O=C(CSc1nnc(-c2c[nH]c3ccccc23)n1-c1ccccc1)c1ccccc1`: the growth in [1] is 79.4%; in [2] it was 47.9%; in [3], 100%; in assay [4], 19.2%; in [5] it was 10.8%; in [6], 65.8%. Further, the growth in assay [7] was 90.7%; in assay [8] it was 73.4%; in assay [9], 29.2%; in [10], 100%; in [11], 91.9%; in assay [12], 68.4%. Besides, the growth in assay [13] was 44.7%; in assay [14], 55.5%; in assay [15] it was 72%; in [16] it was 60.5%; in assay [17], 53.2%; in assay [18] it was 106%. The figures for the growth in assay [19] and in [20] were 91.4% and 90.6%, respectively.

Take `COc1ccc(C(=O)/C=C/c2cc(C(F)(F)F)cc(C(F)(F)F)c2)cc1S(N)(=O)=O`: the growth is -58.6% (active) in assay [1]; -59.9% (active) in assay [2]; 12% in [3]; -100% (active) in assay [4]; -68.1% (active) in [5]; -14.4% (active) in assay [6]. The growth in assay [7] is -98.4% (active); in assay [8], -73.4% (active); in assay [9], -100% (active); in assay [10], -98.2% (active); in assay [11], -73.8% (active); in [12] it was -93% (active). Moreover, the growth in [13] was -59.3% (active); in assay [14], -100% (active); in assay [15], -89.8% (active); in [16], -96.2% (active); in assay [17], -83% (active); in [18], 2.73% (active). For the same compound, the growth in assay [19] is 10.7%; in assay [20], 2.98% (active).

Turning to `O=C(Nc1cccc(C(F)(F)F)c1)c1cncc(C#Cc2cnc3ccc(N4CCOCC4)nn23)c1`, the growth in assay [1] was -16.7% (active); in assay [2] it was 5.68% (active); in [3] it was -39.9% (active); in [4] it was -6.03% (active); in assay [5] it was -3.92% (active); in assay [6] it was 6.2% (active). The growth is -66.9% (active) in assay [7]; -22.1% (active) in assay [8]; -87.9% (active) in assay [9]; -17.8% (active) in assay [10]; -26.3% (active) in assay [11]; -22.3% (active) in [12]. Further, the growth in assay [13] was 4.67% (active); in assay [14] it was -31.7% (active); in [15] it was 27.3%; in assay [16], 3.28% (active); in assay [17], 6.18% (active); in [18], -87.8% (active). Also, the growth is 10.6% in assay [19] and 3.44% (active) in assay [20].

`CO[C@@H]1CSS[C@H]1Cn1nc(-c2ccc(Oc3ccccc3)cc2)c2c(N)ncnc21`: the growth in assay [1] is 66.9%; in assay [2], 51.1%; in assay [3] it was 113%; in assay [4], 71.8%; in [5] it was 60%; in [6] it was 51.7%. Also, the growth in [7] was 25.7%; in assay [8], -11.1% (active); in assay [9], 53.7%; in assay [10], -0.701% (active); in assay [11], 64.7%; in assay [12] it was 42.8%. Further, the growth in [13] is 73.9%; in assay [14], 27.2%; in [15] it was 45.5%; in assay [16], 68.2%; in [17], 47.6%; in [18], 67%. Further, the growth in [19] was 10.7%; in assay [20], 14%.

On to `COc1cc(NC(=O)CSc2nnc(-c3ccc4nc(-c5ccc(Cl)cc5)[nH]c4c3)o2)cc(OC)c1OC`, for which the growth in [1] was 43.3%; in [2], 61.7%; in [3], 93.7%; in assay [4] it was 86%; in assay [5], 77%; in [6], 46.9%. The growth in assay [7] is 50.5%; in assay [8] it was 37.8%; in assay [9], 51.9%; in assay [10], 70.5%; in assay [11], 93.4%; in assay [12], 93.1%. Further, the growth in assay [13] is 70.2%; in assay [14], 63.8%; in assay [15], 116%; in assay [16], 66.1%; in [17], 67.8%; in assay [18] it was 121%. Further, the growth in assay [19] is 26.7%; in assay [20] it was 25.1%.

For `COc1ccc(NC(=O)CSc2nnc(-c3ccc4nc(-c5ccc(Cl)cc5)[nH]c4c3)o2)cc1`, the growth was 29.9% in assay [1]; 34.6% in [2]; 112% in assay [3]; 33.7% in assay [4]; -15.3% (active) in assay [5]; 51.9% in assay [6]. In addition, the growth in assay [7] is 16.1%; in assay [8] it was 7.61% (active); in assay [9], 16.6%; in assay [10] it was 10.1%; in assay [11] it was 107%; in assay [12], 98.8%. In addition, the growth in [13] was 29.1%; in assay [14] it was 63.9%; in assay [15] it was 121%; in assay [16] it was 63.8%; in assay [17], 83.6%; in assay [18] it was 132%. Further, the growth in [19] was 67.5%; in assay [20] it was 30.4%.

Take `Cc1ccc(/C=C/C(=O)c2ccc(NC(=O)CSc3nnc(-c4c[nH]c5ccccc45)n3-c3ccccc3)cc2)cc1`: the growth in assay [1] was 79.5%; in assay [2], 100%; in assay [3], 91.5%; in assay [4], 87.9%; in [5], 78.5%; in assay [6], 71.8%. Further, the growth in assay [7] is 94%; in assay [8], 75.8%; in assay [9] it was 78.4%; in [10] it was 99.1%; in [11], 90.5%; in assay [12], 77%. Further, the growth was 76.1% in [13]; 55.3% in assay [14]; 107% in assay [15]; 78.3% in [16]; 80.6% in assay [17]; 111% in [18]. Besides, the figures for the growth in assay [19] and in assay [20] were 93.7% and 68.3%, respectively.
